HIF-2a inh = blocks HIF-2a reporter activity; AID 624352; 360,000 tested, 0.72% active; inhibition, % at 18.8 µM; 786-0 RCC cells HIF-2a reporter, luciferase luminescence, overnight;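 active means inhibition of the luminescence signal of 40% or more relative to plate controls, in a single-dose primary screen at 18.75 µM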
PPC-1+TRAIL kill = kills PPC-1 cancer cells in the presence of TRAIL; PPC-1 cells + TRAIL, ATPLite viability luminescence; cell killing (% activity), % at 4 µM or 5 µM; 220,000 tested, 0.41% active;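 active means cell killing above 50% in the first pass at 4 µM, then a duplicate retest at 5 µM averaging 50% or more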
C8 TRAIL sens = caspase-8 TRAIL sensitization | NB7+C8 cells + TRAIL, ATPlite viability luminescence | inhibition (viability loss, TRAIL sensitization), % at 10 µM | 360,000 tested, 1% active;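 active means compounds causing at least 50% loss of cell viability in the single-dose screen, relative to plate controls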
CF NFkB inh = blocks PAF-induced NF-kB reporter in cystic fibrosis cells; inhibition, % at 5 µM; KKLEB NF-kB-GFP reporter, GFP fluorescence overnight; 360,000 tested, 0.86% active; AID 588850;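 active means at least 50% inhibition at 5 µM, scaled per plate between neutral and stimulator controls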;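 further: PAF is a Pseudomonas aeruginosa culture filtrate used as stimulus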
KKLEB cytotox = CF airway cell cytotoxicity counter-screen; KKLEB CF airway cells viability, ATPlite luminescence, overnight; active compounds read low; cells stimulated with P. aeruginosa culture filtrate; activity change (cytotoxicity), % at 5 µM; 360,000 tested, 0.36% active; AID 602141;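 active means corrected activity change at or below -50% at 5 µM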
Peg3 prom inh-1 = reduces Peg3 promoter-driven luciferase expression in HeLa; HeLa PEG-Prom luciferase reporter, luminescence, overnight; inhibition, % at 20 µM; 360,000 tested, 1.7% active;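 active means inhibition of at least 50% at 20 µM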
PPC1 cytotox = PPC-1 cell cytotoxicity; shares compounds with PPC-1+TRAIL kill; PPC-1 viability, ATPlite luminescence, overnight; cytotoxicity, % at 5 µM; 1,200 tested, 50% active;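 active means reconfirmed compounds whose average cytotoxicity reaches 50% or more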
Peg3 prom inh-2 = Peg3 promoter inhibition confirmation; shares compounds with Peg3 prom inh-1; inhibition, % at 20 µM; 1,300 tested, 84% active; HeLa PEG-Prom luciferase reporter, luminescence, overnight;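 active means at 20 µM dose, 40% or more inhibition averaged across four replicates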
Mdm2 MdmX conf = confirmation of inhibitors of human Mdm2/MdmX interaction, set 2 | shares compounds with HIF-2a inh | SaOS-2 split-luciferase Mdm2/MdmX complementation, luminescence | inhibition, % at 8 µM | 740 tested, 99% active | AID 504601;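 active means mean inhibition of the luminescence signal across two replicates at or above 26 percent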
HIF-2a conf = confirmation of HIF-2a inhibitors; shares compounds with HIF-2a inh; 786-0 RCC cells, HIF-2a luciferase reporter luminescence, overnight; inhibition, % at 18.8 µM; 1,800 tested, 56% active; AID 651580;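 active means mean inhibition across four replicates of at least 40 percent at the single tested concentration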
HIF-1a cs = counter-screen for HIF-2a inhibitors: HIF-1a inhibition in MiaPaCa-2 cells; shares compounds with HIF-2a inh; MiaPaCa-2 HIF-1a luciferase reporter, desferoxamine, overnight; inhibition, % at 18.8 µM; 1,800 tested, 72% active; AID 651589;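 active means mean inhibition of the reporter signal across four replicates at the single tested dose of 50% or more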
Large screens that a line does not name were inactive (follow-up assays come after a bar, where shown). The list is not random: actives were taken first. Their share in the collection is about 3.1%.

O=C(Nc1ccc(-c2nc3cccnc3s2)cc1)C1CCCO1 (configuration not stated)	HIF-2a inh 58.5, PPC-1+TRAIL kill 62.5 | PPC1 cytotox 63.7 | HIF-2a conf 69.2 | HIF-1a cs inactive
COC(=O)C1=C(Nc2cc(Cl)cc(Cl)c2)CSC1	none
CC(=O)Nc1sc2c(c1-c1nc3ccccc3s1)CCN(C(C)C)C2	HIF-2a inh 39.8, C8 TRAIL sens 53.7, Peg3 prom inh-1 99.2 | PPC1 cytotox inactive | Mdm2 MdmX conf 101.5
Cc1nc(SCC(=O)Nc2nc3ccccc3s2)c(C#N)c(C)c1C	HIF-2a inh 89.0, PPC-1+TRAIL kill 95.5, C8 TRAIL sens 95.3, Peg3 prom inh-1 92.8 | PPC1 cytotox 96.0 | Peg3 prom inh-2 90.1 | Mdm2 MdmX conf 101.2 | HIF-2a conf 94.8 | HIF-1a cs 104.8
CC1CCC(NC(=O)COC(=O)c2ccco2)CC1 (configuration not stated)	none (no result: PPC-1+TRAIL kill)
COc1ccc(-c2nsc3c(N4CCCCC4C)ncnc23)cc1 (configuration not stated)	HIF-2a inh 83.7, PPC-1+TRAIL kill 77.1, C8 TRAIL sens 77.5, Peg3 prom inh-1 97.1 | PPC1 cytotox 78.6 | Peg3 prom inh-2 84.9 | HIF-2a conf 92.2 | HIF-1a cs 102.5
COc1ccc(C(=O)N2CCCCCC2)cc1OC1CCN(C(C)=O)CC1	none (no result: PPC-1+TRAIL kill)
O=C(Nc1ccc2[nH]c(=O)[nH]c2c1)c1ccc([N+](=O)[O-])o1	none (no result: PPC-1+TRAIL kill)
CCc1ccc(NC(=O)c2cnn3ccccc23)cc1	HIF-2a inh 49.8, C8 TRAIL sens 58.2 | PPC1 cytotox 50.3 | HIF-2a conf 67.9 | HIF-1a cs 74.6
O=S(=O)(NCCSc1ccccc1)c1ccc(F)cc1	none | PPC1 cytotox inactive
Cc1ccc(C(=O)Nc2nccs2)cc1	none | PPC1 cytotox inactive
N#CCC(=O)Nc1ccc(C(=O)OCC(=O)c2ccc3c(c2)NC(=O)CO3)cc1	none (no result: PPC-1+TRAIL kill)
Cc1[nH]n(-c2ccccc2)c(=O)c1/C=N/Nc1nncc(-c2ccccc2)n1	PPC-1+TRAIL kill 62.6, C8 TRAIL sens 57.5 | PPC1 cytotox 57.8 | Mdm2 MdmX conf 84.0
COc1ccccc1-[n+]1c(C)cc(/C=C2\Sc3ccccc3N2C)cc1C	HIF-2a inh 57.4, PPC-1+TRAIL kill 82.3, C8 TRAIL sens 84.3, Peg3 prom inh-1 67.3 | PPC1 cytotox 81.6 | Mdm2 MdmX conf 103.2
CN(C)c1ccc(NC(=O)Nc2nc(C(N)C3CCCCC3)cs2)cc1 (configuration not stated)	none (no result: PPC-1+TRAIL kill)
CCC(CC)C(C(=O)NCc1ccccc1)N1CCN(CCN2CCOCC2)CC1 (configuration not stated)	none (no result: PPC-1+TRAIL kill, CF NFkB inh, KKLEB cytotox, Peg3 prom inh-1)
N#CCc1c(C#N)c(N)nc(N2CCN(Cc3ccc4c(c3)OCO4)CC2)c1C#N	none | PPC1 cytotox inactive
O=C(CCl)N=c1sccn1Cc1ccccc1Cl	PPC-1+TRAIL kill 97.7, C8 TRAIL sens 94.9, CF NFkB inh 77.9, KKLEB cytotox -67.9 | PPC1 cytotox 95.3 | Mdm2 MdmX conf 102.7
COc1ccc(/C=N\n2nnc3ccccc32)cc1	HIF-2a inh 40.3, C8 TRAIL sens 55.3 | PPC1 cytotox inactive | HIF-2a conf 72.4 | HIF-1a cs inactive
Cc1cc(N)c2cc(NC(=O)/C=C/c3ccccc3Cl)ccc2n1	HIF-2a inh 96.3, PPC-1+TRAIL kill 97.5, C8 TRAIL sens 95.0, Peg3 prom inh-1 103.8 | PPC1 cytotox 96.8 | Mdm2 MdmX conf 103.0 | HIF-2a conf 95.4 | HIF-1a cs 107.7
O=C(CN1C(=O)C2(OCCCO2)c2ccccc21)NCc1ccccc1	none | PPC1 cytotox inactive
O=C(CCl)N=c1sccn1Cc1ccc(Cl)cc1Cl	PPC-1+TRAIL kill 98.3, C8 TRAIL sens 97.4, CF NFkB inh 89.8, KKLEB cytotox -85.4 | PPC1 cytotox 96.0 | Mdm2 MdmX conf 103.5
Cc1ccc(OCC(=O)NC2=NCCS2)cc1	none
O=C(C1CCCN1C(=O)c1cccs1)N1CCN(S(=O)(=O)c2ccc(F)cc2)CC1 (configuration not stated)	none (no result: PPC-1+TRAIL kill)
Cc1cc(C(=O)CN2C(=O)c3ccccc3S2(=O)=O)c(C)n1CC1CCCO1 (configuration not stated)	HIF-2a inh 91.9, PPC-1+TRAIL kill 86.0, C8 TRAIL sens 82.5, Peg3 prom inh-1 96.0 | PPC1 cytotox 85.2 | Peg3 prom inh-2 92.6 | HIF-2a conf 98.3 | HIF-1a cs 103.7
Cc1csc(NC(=O)c2cn3ccccc3n2)n1	HIF-2a inh 53.1, PPC-1+TRAIL kill 80.0, C8 TRAIL sens 85.2, Peg3 prom inh-1 69.2 | PPC1 cytotox 78.2 | Peg3 prom inh-2 65.2 | HIF-2a conf 77.4 | HIF-1a cs 50.8
Cc1ccc(C(=O)NCCc2cccs2)cc1	HIF-2a inh 43.9, PPC-1+TRAIL kill 69.2, C8 TRAIL sens 77.8, Peg3 prom inh-1 62.2 | PPC1 cytotox 66.8 | Peg3 prom inh-2 44.3 | HIF-2a conf 62.1 | HIF-1a cs 57.3
CN1C(=O)C(N=Nc2ccc([N+](=O)[O-])cc2)SC1=S (configuration not stated)	none (no result: PPC-1+TRAIL kill)
CCN(CCNC(=O)c1ccc(C#N)cc1)c1cccc(C)c1	none (no result: PPC-1+TRAIL kill)
Cc1cccc(-n2ncc3c(N(C)C4CCCCC4)ncnc32)c1	HIF-2a inh 65.5, PPC-1+TRAIL kill 79.8, C8 TRAIL sens 87.8, KKLEB cytotox -54.3, Peg3 prom inh-1 75.2 | PPC1 cytotox 81.6 | Peg3 prom inh-2 81.9 | HIF-2a conf 81.3 | HIF-1a cs 100.8
CCCOc1ccc(C(=O)C(c2ccccc2)N2CCOCC2)cc1 (configuration not stated)	none | PPC1 cytotox inactive
O=C(Nc1ccc(N2CCOCC2)cc1)c1cnsn1	HIF-2a inh 75.0, PPC-1+TRAIL kill 73.1, C8 TRAIL sens 70.9, Peg3 prom inh-1 100.8 | PPC1 cytotox 71.0 | Peg3 prom inh-2 74.0 | HIF-2a conf 87.8 | HIF-1a cs 83.9
CCOC(=O)c1cnc(Nc2nc3ccccc3o2)nc1C	HIF-2a inh 74.2, PPC-1+TRAIL kill 80.5, C8 TRAIL sens 88.1, Peg3 prom inh-1 79.0 | PPC1 cytotox 78.9 | Peg3 prom inh-2 68.6 | HIF-2a conf 81.2 | HIF-1a cs 71.1
C(=N\Nc1nc2ccccc2s1)/c1ccccn1	PPC-1+TRAIL kill 69.3 (no result: HIF-2a inh, C8 TRAIL sens, CF NFkB inh, KKLEB cytotox, Peg3 prom inh-1) | PPC1 cytotox 73.0 | Mdm2 MdmX conf 95.2

Screens (PubChem)
